Measured values taken from the supplement of paper PMC3545927.
Some of the results follow. No count for the full screen is at hand.

Biological target: furin, P09958
Experiment: furin cleavage Z-score vs untreated control; higher = more cleavage, active = 3.5 or more, inactive = 1 or less, 8 variable residues between constant flanks
Procedure, shortened: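 In 50 mM HEPES pH 7.5 with CaCl2 and NaCl, purified furin was incubated with bead-anchored 8-mer peptide–cDNA fusions at 1:10 enzyme:substrate in 0.01 ml. Incubation times were 7.5, 15 and 30 min. DNA set free by cleavage was adapter-tagged by PCR and sequenced, with read counts taken as abundance. Log counts relative to furin-free reactions, after lowess adjustment and median absolute deviation scaling, form the cleavage Z-score.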

Sequence of furin, P09958 (P09958 whole entry): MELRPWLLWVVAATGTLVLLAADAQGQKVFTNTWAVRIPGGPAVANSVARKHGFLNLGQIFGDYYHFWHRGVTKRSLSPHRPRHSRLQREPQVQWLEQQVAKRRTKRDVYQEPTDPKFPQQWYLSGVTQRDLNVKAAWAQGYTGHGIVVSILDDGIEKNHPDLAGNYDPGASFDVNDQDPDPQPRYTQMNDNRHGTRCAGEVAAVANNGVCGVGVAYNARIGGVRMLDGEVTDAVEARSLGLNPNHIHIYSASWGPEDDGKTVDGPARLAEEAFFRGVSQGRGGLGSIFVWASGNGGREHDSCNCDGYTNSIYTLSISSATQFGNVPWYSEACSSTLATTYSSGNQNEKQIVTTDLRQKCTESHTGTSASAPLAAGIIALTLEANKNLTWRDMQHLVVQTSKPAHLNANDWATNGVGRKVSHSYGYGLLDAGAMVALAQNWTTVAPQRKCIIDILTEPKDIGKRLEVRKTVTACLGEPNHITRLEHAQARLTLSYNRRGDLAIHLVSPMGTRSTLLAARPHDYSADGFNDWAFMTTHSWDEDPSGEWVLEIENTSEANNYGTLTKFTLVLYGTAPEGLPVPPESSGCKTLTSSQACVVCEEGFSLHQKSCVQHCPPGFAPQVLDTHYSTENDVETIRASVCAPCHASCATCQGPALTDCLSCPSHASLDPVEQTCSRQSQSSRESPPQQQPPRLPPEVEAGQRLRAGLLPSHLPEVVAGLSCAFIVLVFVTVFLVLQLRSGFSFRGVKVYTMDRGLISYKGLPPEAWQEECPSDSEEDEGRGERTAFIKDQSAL

| Sequence | furin cleavage Z-score (7.5 min) | furin cleavage Z-score (15 min) | furin cleavage Z-score (30 min) |
| --- | --- | --- | --- |
| CATAFVGAGLAGNASASA [HC1074] | -0.799 (inactive) | -0.776 (inactive) | -1.06 (inactive) |
| CAGVRLHRFAAGNASASA [HC1224] | -0.592 (inactive) | -0.925 (inactive) | -0.313 (inactive) |
| CAQKKVTFDRAGNASASA [HC1395] | -0.415 (inactive) | -0.119 (inactive) | -0.531 (inactive) |
| CAKYIMTCMSAGNASASA [HC982] | -1.5 (inactive) | -0.454 (inactive) | -2.07 (inactive) |
| CAGEVQIVSTAGNASASA [HC689] | -0.7 (inactive) | 0.651 (inactive) | -0.62 (inactive) |
| CAYPGHITGHAGNASASA [HC315] | 0.244 (inactive) | -0.868 (inactive) | 0.3 (inactive) |
| CAESENKVVIAGNASASA [HC1283] | -1.56 (inactive) | -1.01 (inactive) | -1.31 (inactive) |
| CATLERRKRSAGNASASA [FS-1172] | 11.2 (active) | 9.64 (active) | 8.54 (active) |
| CACQCRFFRSAGNASASA [FS-1313] | 0.733 (inactive) | -1.88 (inactive) | -0.461 (inactive) |
| CAGKELRKRSAGNASASA [FS-998] | 6.16 (active) | 6.24 (active) | 6.7 (active) |
| CAMEVLRKRSAGNASASA [FS-911] | -0.513 (inactive) | -0.258 (inactive) | 0.754 (inactive) |
| CACCCRRKRSAGNASASA [FS-118] | 7.96 (active) | 7.28 (active) | 6.41 (active) |
| CALPIRRKRSAGNASASA [FS-1028] | 13 (active) | 13.8 (active) | 9.29 (active) |
| CAKVKANLLSAGNASASA [HC1409] | 0.199 (inactive) | -1.82 (inactive) | -0.858 (inactive) |
| CADYMEECSQAGNASASA [HC1809] | 0.775 (inactive) | 0.374 (inactive) | -0.614 (inactive) |
| CAMEQCSQHLAGNASASA [HC1722] | 2.51 | 1.08 | 0.422 (inactive) |
| CANGTMRIVGAGNASASA [HC1181] | 0.253 (inactive) | 1.69 | -0.0933 (inactive) |
| CAEVVTITWVAGNASASA [HC145] | -0.85 (inactive) | 0.512 (inactive) | -0.407 (inactive) |
| CAIFRAAVCTAGNASASA [HC750] | -0.737 (inactive) | -0.718 (inactive) | -0.0235 (inactive) |
| CACCSMSYSWAGNASASA [HC1370] | 0.447 (inactive) | -0.385 (inactive) | 0.225 (inactive) |
| CADRHFRKRSAGNASASA [FS-925] | 9.05 (active) | 11.3 (active) | 9.58 (active) |
| CASNGRRKRSAGNASASA [FS-1570] | 11 (active) | 11.1 (active) | 9.24 (active) |
| CATLARRKRSAGNASASA [FS-1423] | 11.4 (active) | 11.2 (active) | 9.32 (active) |
| CAERRKRKRSAGNASASA [FS-1119] | 11.5 (active) | 11.6 (active) | 9.13 (active) |
| CAEVVTLTWVAGNASASA [HC144] | 0.108 (inactive) | 1.05 | -0.447 (inactive) |
| CACSLTPPHSAGNASASA [HC1415] | -1.29 (inactive) | -4.97 (inactive) | -1.14 (inactive) |
| CATRSVRKRSAGNASASA [FS-100] | 10 (active) | 8.16 (active) | 6.31 (active) |
| CATSSSRKRSAGNASASA [FS-572] | 1.17 | 0.258 (inactive) | 1.99 |
| CATRSFGSSSAGNASASA [HC1335] | 0.518 (inactive) | -0.799 (inactive) | -0.228 (inactive) |
